# Where “and” joins values, the source holds several entries; their conditions need not be identical. Identical values can stand only once. Results filed as inconclusive are left out. Calls of active or inactive are those of the source. Unless noted, calls come from the whole dose curve; as a rule, active = well fitted curve in the direction sought with a large enough effect; inconclusive = small, poorly fitted or top-dose-only effect, or another doubt; inactive = no such curve, though single readings can be large; an effect the other way counts as inactive or inconclusive.
# Columns and labels:
# [1] = qHTS Assay for Lipid Storage Modulators (AID 1519; calls by dose curve; for activity change, negative = inhibition: % is set by controls: 0 for no effect and ±100 for the full control effect); conditions: Drosophila S3 cells, BODIPY lipid droplet/cell ratio, laser cytometry, cells loaded with oleic acid
# In short: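 Cells seeded at 5,000 per well were treated with compounds over a concentration series and loaded with oleic acid (400 uM, as added). Lipid droplet fluorescence (488 nm excitation, 500-530 nm channel) was read by laser-scanning cytometry and normalized to 20 uM Triacsin C.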
# [2] = Cell Viability - LYMP2-006 (AID 978); conditions: LYMP2-006 lymphoblastoid cell viability, qHTS; series mostly up to 92.2 µM;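 note: cells exposed to compound for 24 hours; % is set by controls: 0 for no effect and ±100 for the full control effect; nearly all actives have a fitted effect of over 60% in size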
# In short: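 Human lymphoblastoid cells (LYMP2-006), 2500/well in complete medium, were treated with compound for 24 hr at 37 C. Cellular ATP was read by CellTiter-Glo luminescence after 30 min, and AC50 values came from Hill-equation fits of concentration-response data.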
# [3] = Cell Viability - LYMP2-007 (AID 979); conditions: LYMP2-007 lymphoblastoid cell viability; series mostly up to 92.2 µM;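 note: cells exposed to compound for 24 h before reading; 0% = DMSO only and the negative end = 92 µM tetraoctylammonium bromide; nearly all actives have a fitted effect of over 60% in size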
# In short: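 qHTS cytotoxicity: 2500 cells/well, 5 hr 37 C settle, compound 24 hr 37 C, CellTiter-Glo 30 min RT, luminescence. Decrease in ATP = toxicity. AC50 by standard Hill equation; tetraoctylammonium bromide positive control.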
# [4] = Cell Viability - LYMP2-008 (AID 980); conditions: LYMP2-008 lymphoblastoid cell viability, qHTS; series mostly up to 92.2 µM; note: % is set by controls: 0 for no effect and ±100 for the full control effect; nearly all actives have a fitted effect of over 60% in size
# In short: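 Luminescent ATP read-out (CellTiter-Glo, 30 min RT) after 24 hr compound exposure at 37 C of human lymphoblastoid cells in complete medium. Decrease in ATP taken as cytotoxicity; AC50 derived by standard Hill fit of qHTS concentration-response data.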
# [5] = Cell Viability - LYMP2-010 (AID 981); conditions: LYMP2-010 lymphoblastoid cell viability, qHTS; series mostly up to 92.2 µM;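 note: cells exposed to compound for 24 hours at 37 °C; % is set by controls: 0 for no effect and ±100 for the full control effect; nearly all actives have a fitted effect of over 55% in size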
# In short: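 qHTS cytotoxicity, 1536-well: 2500 cells/well, 5 hr settle, 24 hr compound at 37 C, CellTiter-Glo 30 min RT, luminescence read. Decrease in ATP = toxicity; AC50 via standard Hill equation. Positive control tetraoctylammonium bromide.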
# [6] = Cell Viability - LYMP2-012 (AID 982); conditions: LYMP2-012 lymphoblastoid cell viability qHTS; series mostly up to 92.2 µM;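 note: cellular ATP by luciferase luminescence where a drop means cytotoxicity; cells exposed to compound for one day before reading; 0% = DMSO only and full loss = 92 µM tetraoctylammonium bromide; nearly all actives have a fitted effect of over 55% in size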
# [7] = Cell Viability - LYMP2-014 (AID 983); conditions: LYMP2-014 lymphoblastoid cells, viability qHTS; series mostly up to 92.2 µM;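 note: plate controls were DMSO only for no effect and 92 µM tetraoctylammonium bromide for full effect; nearly all actives have a fitted effect of over 50% in size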
# In short: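 2500 cells/well, 5 hr 37 C; cpd 24 hr 37 C, complete medium; CellTiter-Glo 30 min RT, luminescence; ATP loss = toxicity; AC50 via Hill eqn; tetraoctylammonium bromide positive control.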
# [8] = Cell Viability - LYMP2-016 (AID 984); conditions: LYMP2-016 lymphoblastoid cell viability, qHTS; series mostly up to 92.2 µM;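 note: cells exposed to compound for 24 hours at 37 °C; % is set by controls: 0 for no effect and ±100 for the full control effect; nearly all actives have a fitted effect of over 55% in size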
# In short: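 Human lymphoblastoid LYMP2-016 cells, 2500 per well, treated with compounds for 24 h at 37 C. Viability read as intracellular ATP by CellTiter-Glo luminescence after 30 min at room temperature; AC50 from Hill fits of concentration-response.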
# [9] = Cell Viability - LYMP2-018 (AID 985); conditions: LYMP2-018 lymphoblastoid cells, viability (qHTS); series mostly up to 92.2 µM;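 note: plate controls were DMSO only for no effect and tetraoctylammonium bromide at 92 µM for full effect; nearly all actives have a fitted effect of over 50% in size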
# In short: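 2500 cells/well; 5 hr 37 C; cmpd 24 hr 37 C, complete medium; CellTiter-Glo 30 min RT; luminescence. Tetraoctylammonium bromide positive control. AC50 via Hill fit.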
# [10] = Cell Viability - LYMP2-020 (AID 986); conditions: series mostly up to 92.2 µM;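 note: plate controls were DMSO only for no effect and tetraoctylammonium bromide at 92 µM for full effect; nearly all actives have a fitted effect of over 55% in size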
# In short: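 qHTS, 2500 cells/well; 5 hr then 24 hr compound exposure, 37 C; CellTiter-Glo luminescence after 30 min RT; ATP decrease taken as cytotoxicity; AC50 via Hill equation; tetraoctylammonium bromide positive control.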
# [11] = Cell Viability - LYMP2-022 (AID 987); conditions: LYMP2-022 lymphoblastoid cell viability; series mostly up to 92.2 µM
# In short: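 Luminescent ATP read-out (CellTiter-Glo, 30 min, RT) after 24 hr, 37 C compound exposure of 2500 human lymphoblastoid cells/well in complete medium. Cytotoxicity taken as concentration-dependent ATP loss; AC50 from standard Hill equation.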
# [12] = Cell Viability - LYMP2-024 (AID 988); conditions: LYMP2-024 lymphoblastoid cell viability; series mostly up to 92.2 µM;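 note: plate controls were DMSO only for no effect and 92 µM tetraoctylammonium bromide for full effect; nearly all actives have a fitted effect of over 60% in size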
# In short: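 ATP-based luminescence (CellTiter-Glo, 30 min RT) after 24 h compound exposure at 37 C of 2500 lymphoblastoid cells/well; decrease in ATP taken as cytotoxicity. qHTS concentration-response fitted to standard Hill equation for AC50.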
# [13] = Cell Viability - LYMP2-026 (AID 989); conditions: LYMP2-026 lymphoblastoid cell viability, qHTS; series mostly up to 92.2 µM; note: % is set by controls: 0 for no effect and ±100 for the full control effect; nearly all actives have a fitted effect of over 50% in size
# In short: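 qHTS cytotoxicity: 2500 cells/well, 5 hr 37 C, compound 24 hr 37 C, CellTiter-Glo 30 min RT, luminescence. Tetraoctylammonium bromide positive control. AC50 via standard Hill fit.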
# [14] = Cell Viability - LYMP1-002 - Assay at 24 hr (AID 993); conditions: LYMP1-002 lymphoblastoid cells viability; series mostly up to 92.2 µM; note: % is set by controls: 0 for no effect and ±100 for the full control effect
# In short: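 CellTiter-Glo luminescence (intracellular ATP) after 24 h compound exposure, 37 C, in LYMP1-002 human lymphoblastoid cells; decreased ATP taken as cytotoxicity. AC50 from standard Hill fit of concentration-response curves.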
# [15] = Cell Viability - LYMP1-002 - Assay at 40 hr (AID 994); conditions: LYMP1-002 lymphoblastoid cell viability; series mostly up to 92.2 µM
# In short: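 qHTS cytotoxicity; 2500 cells/well, 5 hr 37 C settle, compound 40 hr 37 C. CellTiter-Glo, 30 min RT, luminescence (ATP). Concentration-response, Hill fit → AC50. Pos. ctrl tetraoctylammonium bromide.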
# [16] = molecular target: Alpha-galactosidase A (Homo sapiens) (UniProt P06280); test: Counterscreen for Glucocerebrosidase Inhibitors: qHTS Assay for Human alpha-Galactosidase at pH 4.5 (AID 992); conditions: purified enzyme, fluorogenic substrate; series mostly up to 76.9 µM; note: 0% is about no effect
# In short: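 Steps: enzyme (2 nM final), then compound across 0.7 nM to 77 uM, then 80 uM fluorogenic galactopyranoside substrate; incubate 20 min at room temperature; quench at pH 10; measure fluorescence at 365/440 nm.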
# [17] = molecular target: alpha-glucosidase (Oryza sativa, rice) (UniProt Q653V4); test: Counterscreen for Glucocerebrosidase Inhibitors: qHTS Assay for Rice alpha-Glucosidase at pH 5.0 (AID 997); conditions: rice alpha-glucosidase enzyme activity; series mostly up to 76.9 µM;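 note: 0% = full activity with enzyme and -100% = basal without enzyme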
# In short: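 Endpoint fluorogenic assay at pH 5.0: compounds (0.7 nM to 77 uM) titrated against 4 nM rice enzyme and 400 uM 4-MU-alpha-glucoside for 20 min at room temperature; NaOH/glycine stop, read ex 365/em 440 nm, Hill-fitted AC50.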
# [18] = measured here: cell count channel max response
# [19] = measured here: lipid channel max response
# Chain of Alpha-galactosidase A (Homo sapiens) (P06280 whole entry, looked up): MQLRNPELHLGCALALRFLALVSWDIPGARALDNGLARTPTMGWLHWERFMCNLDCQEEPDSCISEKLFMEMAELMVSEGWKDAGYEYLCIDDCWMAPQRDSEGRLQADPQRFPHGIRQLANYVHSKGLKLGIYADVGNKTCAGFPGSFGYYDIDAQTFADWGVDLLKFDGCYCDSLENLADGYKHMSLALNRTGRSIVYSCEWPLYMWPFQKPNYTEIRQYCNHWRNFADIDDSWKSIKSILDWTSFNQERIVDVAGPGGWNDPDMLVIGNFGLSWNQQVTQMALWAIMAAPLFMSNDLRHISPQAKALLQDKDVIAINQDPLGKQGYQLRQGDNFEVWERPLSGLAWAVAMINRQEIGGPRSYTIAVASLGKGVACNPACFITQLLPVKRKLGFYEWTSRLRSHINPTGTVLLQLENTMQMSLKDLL
compound,measurement,setting,value
O=C(O)c1ccccc1OP(=O)(O)O,"activity change, negative = inhibition",[1]; at 25.7 µM (top of the series),1.48% (inactive)
same,max response,[1]; [18],3.1%
same,max response,[1]; [19],4.99%
Cc1cccc(Nc2ccccc2C(=O)O)c1C,"activity change, negative = inhibition",[1]; at 25.7 µM (top of the series),-1.13% (inactive)
same,"activity change, negative = inhibition",[1]; at 57.5 µM (top of the series),13.8% (inactive)
same,max response,[1]; [18],-7.11% and 0.438%
same,max response,[1]; [19],-8.71% and 19.7%
C[n+]1ccccc1/C=N/O,"activity change, negative = inhibition",[1]; at 57.5 µM (top of the series),6.44% (inactive)
same,max response,[1]; [18],15.5%
same,max response,[1]; [19],23.8%
COc1ccc2cc(CCC(C)=O)ccc2c1,"activity change, negative = inhibition",[1]; at 25.7 µM (top of the series),1.09% (inactive)
same,max response,[1]; [18],-11.1%
same,max response,[1]; [19],-11.1%
NC(=O)NC1NC(=O)NC1=O (stereo not given),"activity change, negative = inhibition",[1]; at 57.5 µM (top of the series),4.87% (inactive)
same,max response,[1]; [18],2.56%
same,max response,[1]; [19],9.47%
COc1ccccc1OCC(O)CO (stereo not given),"activity change, negative = inhibition",[1]; at 57.5 µM (top of the series),8.3% (inactive)
same,max response,[1]; [18],-0.08%
same,max response,[1]; [19],10.1%
CNCc1ccccc1,"activity change, negative = inhibition",[1]; at 57.5 µM (top of the series),4.39% (inactive)
same,max response,[1]; [18],16%
same,max response,[1]; [19],24.6%
NC(N)=NCCN1CCCCCCC1,"activity change, negative = inhibition",[1]; at 25.7 µM (top of the series),-2.42% (inactive)
same,"activity change, negative = inhibition",[1]; at 57.5 µM (top of the series),6.2% (inactive)
same,max response,[1]; [18],3.46% and 15.5%
same,max response,[1]; [19],0.449% and 29.6%
CCOC(N)=O,"activity change, negative = inhibition",[1]; at 57.5 µM (top of the series),5.36% (inactive)
same,max response,[1]; [18],18.8%
same,max response,[1]; [19],25.8%
Cc1cc(O)cc(C)c1Cl,"activity change, negative = inhibition",[1]; at 57.5 µM (top of the series),11.1% (inactive)
same,max response,[1]; [18],-12.4%
same,max response,[1]; [19],1.81%
Cc1c(NC(=O)c2cccnc2)c(=O)n(-c2ccccc2)n1C,"activity change, negative = inhibition",[1]; at 25.7 µM (top of the series),-1.84% (inactive)
same,"activity change, negative = inhibition",[1]; at 57.5 µM (top of the series),5.04% (inactive)
same,max response,[1]; [18],3.68% and 18.2%
same,max response,[1]; [19],4.21% and 26.8%
O=C(O)COC(=O)Cc1ccccc1Nc1c(Cl)cccc1Cl,"activity change, negative = inhibition",[1]; at 25.7 µM (top of the series),1.87% (inactive)
same,max response,[1]; [18],-9.2%
same,max response,[1]; [19],-7.55%
FC(F)(F)C(Cl)Br (stereo not given),outcome,[2],inactive
same,outcome,[3],inactive
same,outcome,[4],inactive
same,outcome,[5],inactive
same,outcome,[6],inactive
same,outcome,[7],inactive
same,outcome,[8],inactive
same,outcome,[9],inactive
same,outcome,[10],inactive
same,outcome,[11],inactive
same,outcome,[12],inactive
same,outcome,[13],inactive
same,outcome,[14],inactive
same,outcome,[15],inactive
NC(=O)CC[C@@H](N)C(=O)O,outcome,[16],inactive
same,outcome,[17],inactive
COc1ccc(O)cc1,outcome,[2],inactive
same,outcome,[3],inactive
same,outcome,[4],inactive
same,outcome,[5],inactive
same,outcome,[6],inactive
same,outcome,[7],inactive
same,outcome,[8],inactive
same,outcome,[9],inactive
same,outcome,[10],inactive
same,outcome,[11],inactive
same,outcome,[12],inactive
same,outcome,[13],inactive
same,outcome,[14],inactive
same,outcome,[15],inactive
CC1CC(OC(=O)c2ccccc2O)CC(C)(C)C1 (stereo not given),outcome,[2],inactive
same,outcome,[3],inactive
same,outcome,[4],inactive
same,outcome,[5],inactive
same,outcome,[6],inactive
same,outcome,[7],inactive
same,outcome,[8],inactive
same,outcome,[9],inactive
same,outcome,[10],inactive
same,outcome,[11],inactive
same,outcome,[12],inactive
same,outcome,[13],inactive
same,outcome,[14],inactive
same,outcome,[15],inactive
same,"activity change, negative = inhibition",[1]; at 57.5 µM (top of the series),7.41% (inactive)
same,max response,[1]; [18],1.44%
same,max response,[1]; [19],9.79%
Cc1c(N(C)C)c(=O)n(-c2ccccc2)n1C,outcome,[2],inactive
same,outcome,[3],inactive
same,outcome,[4],inactive
same,outcome,[5],inactive
same,outcome,[6],inactive
same,outcome,[7],inactive
same,outcome,[8],inactive
same,outcome,[9],inactive
same,outcome,[10],inactive
same,outcome,[11],inactive
same,outcome,[12],inactive
same,outcome,[13],inactive
same,outcome,[14],inactive
same,outcome,[15],inactive
same,"activity change, negative = inhibition",[1]; at 25.7 µM (top of the series),-4.33% (inactive)
same,max response,[1]; [18],-0.692%
same,max response,[1]; [19],-4.11%
O=C(c1ccccc1)C(O)c1ccccc1 (stereo not given),outcome,[2],inactive
same,outcome,[3],inactive
same,outcome,[4],inactive
same,outcome,[5],inactive
same,outcome,[6],inactive
same,outcome,[7],inactive
same,outcome,[8],inactive
same,outcome,[9],inactive
same,outcome,[10],inactive
same,outcome,[11],inactive
same,outcome,[12],inactive
same,outcome,[13],inactive
same,outcome,[14],inactive
same,outcome,[15],inactive
CC(=O)OCC(COC(C)=O)OC(C)=O,outcome,[2],inactive
same,outcome,[3],inactive
same,outcome,[4],inactive
same,outcome,[5],inactive
same,outcome,[6],inactive
same,outcome,[7],inactive
same,outcome,[8],inactive
same,outcome,[9],inactive
same,outcome,[10],inactive
same,outcome,[11],inactive
same,outcome,[12],inactive
same,outcome,[13],inactive
same,outcome,[14],inactive
same,outcome,[15],inactive
NS(=O)(=O)c1cc2c(cc1C(F)(F)F)NCNS2(=O)=O,"activity change, negative = inhibition",[1]; at 25.7 µM (top of the series),-1.44% (inactive)
same,"activity change, negative = inhibition",[1]; at 57.5 µM (top of the series),2.96% (inactive)
same,max response,[1]; [18],-0.735% and 18.6%
same,max response,[1]; [19],-2.63% and 23.7%

# Reference: PubChem BioAssay (NCATS)
